This is an account of results in PubChem BioAssay (NCI).

Experiment in all cases: NCI-60 one-dose screen, 48 h (100 = growth as untreated, 0 = no growth, -100 = all killed)
In one assay the test system is HCT-15 colon. The following applies: 10 µM unless noted.
The test system of the next assay is HT29 colon. The following applies: 10 µM unless noted.
A further assay deals with SNB-75 CNS. The conditions noted are these: 10 µM unless noted.
The test system of a further assay is SNB-19 CNS. The conditions noted are these: 10 µM unless noted.
The test system of a further assay is U251 CNS. The following applies: 10 µM unless noted.
Another assay has as its system SK-MEL-5 melanoma. The conditions noted are these: 10 µM unless noted.
In the next assay the test system is UACC-62 melanoma. The conditions noted are these: 10 µM unless noted.
The next assay concerns LOX IMVI melanoma. The following applies: 10 µM.
The next assay concerns SK-MEL-28 melanoma. The conditions noted are these: 10 µM unless noted.
Another assay concerns EKVX NSCLC. The following applies: 10 µM unless noted.
The subject of a further assay is SN12C renal. The conditions noted are these: 10 µM unless noted.
The next assay deals with UO-31 renal. The conditions noted are these: 10 µM unless noted.
Another assay relates to TK-10 renal. The following applies: 10 µM unless noted.
Another assay concerns ACHN renal. The conditions noted are these: 10 µM unless noted.
Another assay has as its system CAKI-1 renal. The following applies: 10 µM unless noted.
Another assay concerns A498 renal. The following applies: 10 µM unless noted.
The next assay deals with CCRF-CEM leukemia. The conditions noted are these: 10 µM unless noted.
Another assay has as its system MOLT-4 leukemia. The following applies: 10 µM unless noted.
The next assay concerns PC-3 prostate. The following applies: 10 µM unless noted.
The subject of another assay is SK-MEL-2 melanoma. The conditions noted are these: 10 µM unless noted.

About 83,000 compounds went through this panel and 20% of them were active in at least one assay; those are over-represented in the sample as a whole.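 Single-dose data. Exposure time 48 hours. Values below 10 considered active.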 Values without a mark were called inactive. Activity calls are given as the source filed them.

For the compound `O=C1C(=O)c2cc([N+](=O)[O-])ccc2-c2ccccc21`, the growth with HCT-15 colon is -53.7% (active); in the assay with HT29 colon, -79.4% (active); in the assay on SNB-75 CNS it was -98.2% (active); in the assay with SNB-19 CNS it was -93.8% (active); with U251 CNS, -81.5% (active); in the assay on SK-MEL-5 melanoma, -99.6% (active). Besides, the growth with UACC-62 melanoma was -94.2% (active); in the assay on LOX IMVI melanoma, -88.4% (active); in the assay on SK-MEL-28 melanoma, -97% (active); with EKVX NSCLC, -88.8% (active); with SN12C renal, -88.9% (active); with UO-31 renal, -87.7% (active). Also, the growth with TK-10 renal is -85.2% (active); with ACHN renal, -99.3% (active); in the assay on CAKI-1 renal, -68.6% (active); in the assay on A498 renal it was 110%; in the assay on CCRF-CEM leukemia it was -13.5% (active); with MOLT-4 leukemia, 0.151% (active).
For `O=C(/C=C/c1ccccc1)c1ccccc1O`, the growth in the assay with HCT-15 colon is 67.3%; in the assay on HT29 colon, 84.5%; with SNB-75 CNS, 63.7%; in the assay with SNB-19 CNS, 80.1%; with PC-3 prostate, 92.9%; with SK-MEL-5 melanoma, 94.9%. The growth in the assay with UACC-62 melanoma was 85.8%; with LOX IMVI melanoma, 34.9%; in the assay with SK-MEL-28 melanoma it was 93.9%; in the assay with SK-MEL-2 melanoma, 98.6%; in the assay on EKVX NSCLC, 89.2%; in the assay on SN12C renal, 92.1%. The growth with UO-31 renal was 64.6%; with TK-10 renal, 94.3%; with ACHN renal, 87%; in the assay on CAKI-1 renal, 75.2%; in the assay with A498 renal, 98.3%; with CCRF-CEM leukemia, 55.1%. In addition, the growth in the assay on MOLT-4 leukemia is 70.2%.
As for `CC1(C)CCCC2=C1C(=O)N(SC(Cl)(Cl)Cl)C2=O`, the growth is 85.9% in the assay on HCT-15 colon; 93.5% with HT29 colon; 96.9% in the assay with SNB-75 CNS; 91.2% in the assay on SNB-19 CNS; 93.8% in the assay with U251 CNS; 89.5% in the assay with PC-3 prostate. The growth was 98% with SK-MEL-5 melanoma; 96.1% with UACC-62 melanoma; 99.4% with SK-MEL-28 melanoma; 93.4% in the assay on SN12C renal; 79.1% with UO-31 renal; 88.2% with TK-10 renal. For the same compound, the growth in the assay on ACHN renal was 82.9%; with CAKI-1 renal, 92.4%; in the assay on A498 renal, 120%; in the assay on CCRF-CEM leukemia, 40.5%; in the assay on MOLT-4 leukemia, 21%.
With `CCCCCC/C=C1\CCC(CN2CCCC2)C1=O` (stereo unspecified), the growth is 77.1% in the assay with HCT-15 colon; 120% in the assay on HT29 colon; 90.9% in the assay on SNB-75 CNS; 92.6% in the assay on SNB-19 CNS; 89.7% in the assay with PC-3 prostate; 96.9% in the assay with SK-MEL-5 melanoma. Besides, the growth is 99.2% with UACC-62 melanoma; 59.8% in the assay with LOX IMVI melanoma; 114% in the assay with SK-MEL-28 melanoma; 114% with SK-MEL-2 melanoma; 113% with EKVX NSCLC; 103% in the assay with SN12C renal. Further, the growth in the assay with UO-31 renal was 90.4%; in the assay with TK-10 renal, 124%; with ACHN renal, 114%; in the assay with CAKI-1 renal, 102%; in the assay on A498 renal, 94.1%; in the assay on CCRF-CEM leukemia it was 33.1%. In addition, the growth with MOLT-4 leukemia was 60.2%.
On to `COc1cc(/C=C/C(=O)CC(=O)/C=C/c2ccc(O)c(OC)c2)ccc1O`, for which the growth was 13.8% in the assay with HCT-15 colon; -20.3% (active) with HT29 colon; 7.11% (active) in the assay with SNB-75 CNS; 48.2% with SNB-19 CNS; 18.5% in the assay on U251 CNS; 36.8% in the assay with PC-3 prostate. The growth in the assay on SK-MEL-5 melanoma is 71%; in the assay on UACC-62 melanoma it was 53.5%; in the assay with SK-MEL-2 melanoma, 81.1%; in the assay with EKVX NSCLC, 67.6%; with SN12C renal, 79%; in the assay on UO-31 renal it was 13%. Further, the growth in the assay with ACHN renal is 72.9%; with CAKI-1 renal it was 64.3%; with A498 renal, 101%; with CCRF-CEM leukemia, 5.28% (active); in the assay with MOLT-4 leukemia, 31.4%.
As for `O=C(c1ccccc1)c1cc2ccccc2oc1=O`, the growth is 108% in the assay with HCT-15 colon; 113% with HT29 colon; 71.8% in the assay with SNB-75 CNS; 97.4% with SNB-19 CNS; 90.2% with U251 CNS; 72.3% in the assay on PC-3 prostate. The growth in the assay on UACC-62 melanoma was 93.4%; in the assay on SK-MEL-28 melanoma, 119%; with SK-MEL-2 melanoma, 126%; in the assay on EKVX NSCLC, 95.5%; in the assay on SN12C renal it was 89.4%; in the assay on UO-31 renal, 59.3%. Also, the growth is 130% in the assay on TK-10 renal; 101% in the assay on ACHN renal; 98.7% in the assay with CAKI-1 renal; 117% with A498 renal; 101% in the assay on CCRF-CEM leukemia; 105% in the assay with MOLT-4 leukemia.
With `NC(=S)N/N=C/c1ncccc1O`, the growth in the assay with HCT-15 colon is 33.7%; with HT29 colon it was 28.5%; in the assay with SNB-75 CNS, 26.7%; in the assay on SNB-19 CNS, 29.1%; in the assay with U251 CNS it was 25.4%; in the assay on PC-3 prostate, 37%. Besides, the growth in the assay with UACC-62 melanoma is 18.3%; in the assay on LOX IMVI melanoma it was 10.5%; in the assay with EKVX NSCLC, 44.1%; in the assay on SN12C renal it was 20.5%; with UO-31 renal, 1.36% (active); in the assay with ACHN renal it was 10.7%. The growth with CAKI-1 renal is 15.1%; with CCRF-CEM leukemia, 1.76% (active); with MOLT-4 leukemia, 4.88% (active).
As for `O=C(c1ccccc1)N(CCCl)C(=O)N(CCCl)C(=O)c1ccccc1`, the growth with HCT-15 colon is 99.4%; in the assay with HT29 colon, 97.4%; with SNB-75 CNS, 98.8%; in the assay on SNB-19 CNS, 90.5%; in the assay on PC-3 prostate, 88.5%; with SK-MEL-5 melanoma it was 96.2%. Further, the growth in the assay with UACC-62 melanoma was 93.8%; in the assay with LOX IMVI melanoma, 88.2%; in the assay on SK-MEL-28 melanoma, 106%; in the assay with SK-MEL-2 melanoma, 93.5%; with SN12C renal it was 94.1%; in the assay on UO-31 renal, 82.4%. Also, the growth with TK-10 renal is 103%; in the assay with ACHN renal, 94.1%; with CAKI-1 renal, 97.3%; in the assay on A498 renal it was 96.6%; in the assay on CCRF-CEM leukemia it was 100%; in the assay on MOLT-4 leukemia it was 86.3%.
As to `COC1CC(C)C(OC)c2cc(O)cc(c2O)NC(=O)/C(C)=C/C=C\C(C)C(OC(N)=O)/C(C)=C\C(C)C1OC` (stereo unspecified), the growth in the assay with HCT-15 colon is 5.82% (active); in the assay on HT29 colon, 5.88% (active); with SNB-75 CNS it was 47.8%; with SNB-19 CNS it was 37.8%; in the assay with U251 CNS it was 43.9%; in the assay on PC-3 prostate it was 25.2%. For the same compound, the growth in the assay on SK-MEL-5 melanoma is -10.9% (active); with UACC-62 melanoma it was -27.6% (active); in the assay on SN12C renal, 30.3%; in the assay with UO-31 renal it was -70.9% (active); in the assay with TK-10 renal it was 68%; with ACHN renal, 28.5%. The values for the growth in the assay on CAKI-1 renal, in the assay on CCRF-CEM leukemia and in the assay on MOLT-4 leukemia were 54.2%, -30.7% (active) and -23.4% (active), respectively.
